A short description of assay [1]: alternative oxidase inhibition and growth effect – profiling panel (AID 1259412).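 As to growth (% of control): growth monitored over 72 h.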 The settings on record: AOX-dependent respiration, at 500 µM; for growth (% of control): O2 uptake, measured here: growth; for O2 uptake (% of control): measured here: O2 uptake, control condition (no AOX).
Assay [2] has as its system alternative oxidase (AOX). Described as above. The settings on record: AOX-dependent respiration, at 500 µM, stronger effect = lower value.
Where [3] appears, read: AOX-dependent treatment condition, stronger effect = lower value.

SMILES strings stand for the structures. Active and inactive are the calls of the source. No rule for the calls is given here.

For the compound `O=C(Nc1cccc(Br)c1)c1ccccc1`, the values for the growth (% of control) in assay [1] (setting [3]) and in assay [1] (control condition) were 51.9% and 71.6%, respectively. For the same compound, the O2 uptake (% of control) in assay [1] (stronger effect = lower value) was 88.5%; in assay [2] it was 15.7% (active).

`O=C(Nc1cccc(C(F)(F)F)c1)c1cccc(I)c1`: the results for the growth (% of control) in assay [1] (setting [3]) and in assay [1] (control condition) were 49.4% and 83.8%, respectively. Besides, the values for the O2 uptake (% of control) in assay [1] (stronger effect = lower value) and in assay [2] were 82.2% and 17.5% (active), respectively.

Turning to `O=C(Nc1cccc(F)c1)c1cccc(I)c1`, the growth (% of control) was determined as 64.5% in assay [1] (setting [3]) and 86.5% in assay [1] (control condition). Moreover, the O2 uptake (% of control) was 76% in assay [1] (stronger effect = lower value) and 23.7% (active) in assay [2].

On to `COc1cccc(C(=O)Nc2ccc(N3CCOCC3)cc2)c1`, for which the growth (% of control) was determined as 86.1% in assay [1] (setting [3]) and 86.6% in assay [1] (control condition). The O2 uptake (% of control) in assay [1] (stronger effect = lower value) was 102%; in assay [2] it was 92.3%.

For `Cc1cccc(C(=O)Nc2ccc(N3CCOCC3)cc2)c1`, the growth (% of control) in assay [1] (setting [3]) was found to be 91%; in assay [1] (control condition) it was 96%. Besides, the values for the O2 uptake (% of control) in assay [1] (stronger effect = lower value) and in assay [2] were 96.2% and 84.8% (inactive), respectively.

Turning to `O=C(Nc1cccc([N+](=O)[O-])c1)c1cccc(I)c1`, the growth (% of control) in assay [1] (setting [3]) was 68.4%; in assay [1] (control condition), 95.6%. Further, the O2 uptake (% of control) was 93.5% in assay [1] (stronger effect = lower value) and 21% (active) in assay [2].

As to `O=C(Nc1cccc(I)c1)c1cccc(I)c1`, the growth (% of control) in assay [1] (setting [3]) amounted to 87.3%; in assay [1] (control condition) it was 90.6%. Also, the O2 uptake (% of control) in assay [1] (stronger effect = lower value) was 96.7%; in assay [2] it was 25.1% (active).

For `O=C(Nc1cccc(C(F)(F)F)c1)c1ccccc1`, the growth (% of control) stood at 38.9% in assay [1] (setting [3]) and 71.4% in assay [1] (control condition). Besides, the O2 uptake (% of control) in assay [1] (stronger effect = lower value) was 84%; in assay [2] it was 16.8% (active).

In the case of `COc1cccc(C(=O)Nc2cccc(Cl)c2)c1`, the growth (% of control) in assay [1] (setting [3]) was 0%; in assay [1] (control condition) it was 33%. The O2 uptake (% of control) in assay [1] (stronger effect = lower value) was 76.3%; in assay [2], 33.2% (active).

In the case of `Cc1cccc(C(=O)Nc2cccc(Br)c2)c1`, the results for the growth (% of control) in assay [1] (setting [3]) and in assay [1] (control condition) were 26.6% and 101%, respectively. Moreover, the figures for the O2 uptake (% of control) in assay [1] (stronger effect = lower value) and in assay [2] were 90.2% and 18.6% (active), respectively.

For `COc1cccc(C(=O)Nc2cccc(F)c2)c1`, the growth (% of control) in assay [1] (setting [3]) is 7.84%; in assay [1] (control condition), 32.6%. Also, the O2 uptake (% of control) in assay [1] (stronger effect = lower value) is 79.2%; in assay [2] it was 44.5% (active).

Regarding `COc1cc(NC(=O)c2cccc(Cl)c2)cc(OC)c1OC`, the growth (% of control) in assay [1] (setting [3]) worked out at 82.2%; in assay [1] (control condition), 78%. Further, the O2 uptake (% of control) is 97.8% in assay [1] (stronger effect = lower value) and 81.5% (active) in assay [2].

Regarding `O=C(Nc1ccc(N2CCOCC2)cc1)c1cccc(Cl)c1`, the results for the growth (% of control) in assay [1] (setting [3]) and in assay [1] (control condition) were 89.6% and 92.8%, respectively. Moreover, the values for the O2 uptake (% of control) in assay [1] (stronger effect = lower value) and in assay [2] were 90.9% and 81.3% (active), respectively.

Consider `O=C(Nc1cccc(Cl)c1)c1cccc(I)c1`, for which the growth (% of control) in assay [1] (setting [3]) was 73%; in assay [1] (control condition), 88.6%. Besides, the O2 uptake (% of control) in assay [1] (stronger effect = lower value) is 80.5%; in assay [2], 15.4% (active).

Regarding `O=C(Nc1cccc(I)c1)c1cccc(F)c1`, the figures for the growth (% of control) in assay [1] (setting [3]) and in assay [1] (control condition) were 67.2% and 97.5%, respectively. The values for the O2 uptake (% of control) in assay [1] (stronger effect = lower value) and in assay [2] were 77.3% and 21.9% (active), respectively.

For the compound `O=C(Nc1ccc(N2CCOCC2)cc1)c1cccc(Br)c1`, the growth (% of control) came to 76.7% in assay [1] (setting [3]) and 92.2% in assay [1] (control condition). Moreover, the O2 uptake (% of control) in assay [1] (stronger effect = lower value) is 100%; in assay [2] it was 85% (active).

In the case of `COc1cccc(C(=O)Nc2cccc(I)c2)c1`, the growth (% of control) in assay [1] (setting [3]) worked out at 78.2%; in assay [1] (control condition), 80%. Moreover, the O2 uptake (% of control) in assay [1] (stronger effect = lower value) was 92.5%; in assay [2], 23% (active).

As for `O=C(NCc1ccc2c(c1)OCO2)c1cccc(I)c1`, the values for the growth (% of control) in assay [1] (setting [3]) and in assay [1] (control condition) were 99.2% and 97.5%, respectively. The figures for the O2 uptake (% of control) in assay [1] (stronger effect = lower value) and in assay [2] were 99.1% and 26.3% (active), respectively.

Turning to `COc1cccc(C(=O)Nc2cc(OC)c(OC)c(OC)c2)c1`, the growth (% of control) in assay [1] (setting [3]) stood at 104%; in assay [1] (control condition) it was 89%. Also, the figures for the O2 uptake (% of control) in assay [1] (stronger effect = lower value) and in assay [2] were 101% and 77.6% (inactive), respectively.

Take `O=C(Nc1cccc(I)c1)c1ccccc1`: the results for the growth (% of control) in assay [1] (setting [3]) and in assay [1] (control condition) were 95% and 91%, respectively. Moreover, the results for the O2 uptake (% of control) in assay [1] (stronger effect = lower value) and in assay [2] were 78.6% and 17.3% (active), respectively.

For the compound `COc1cccc(C(=O)Nc2cccc([N+](=O)[O-])c2)c1`, the growth (% of control) in assay [1] (setting [3]) came out at 63.7%; in assay [1] (control condition) it was 109%. In addition, the O2 uptake (% of control) in assay [1] (stronger effect = lower value) was 91.5%; in assay [2], 31.9% (active).

Consider `Nc1cccc(S(=O)(=O)c2cccc(NC(=O)c3ccccc3)c2)c1`, for which the values for the growth (% of control) in assay [1] (setting [3]) and in assay [1] (control condition) were 93.3% and 84.2%, respectively. Besides, the results for the O2 uptake (% of control) in assay [1] (stronger effect = lower value) and in assay [2] were 112% and 98.2% (inactive), respectively.

Regarding `O=C(Nc1cccc(Br)c1)c1cccc(Br)c1`, the growth (% of control) in assay [1] (setting [3]) was 82.5%; in assay [1] (control condition), 91.3%. The O2 uptake (% of control) was 81% in assay [1] (stronger effect = lower value) and 16.5% (active) in assay [2].

As to `O=C(Nc1cccc(F)c1)c1ccccc1`, the growth (% of control) in assay [1] (setting [3]) is 83%; in assay [1] (control condition) it was 92.8%. Further, the O2 uptake (% of control) in assay [1] (stronger effect = lower value) is 102%; in assay [2], 43.6% (active).

With `O=C(NCc1ccc2c(c1)OCO2)c1cccc(Br)c1`, the growth (% of control) in assay [1] (setting [3]) was determined as 88%; in assay [1] (control condition) it was 82.8%. Also, the O2 uptake (% of control) in assay [1] (stronger effect = lower value) is 94.7%; in assay [2] it was 24.4% (active).

As to `O=C(Nc1cccc(Cl)c1)c1ccccc1`, the growth (% of control) in assay [1] (setting [3]) was 46.9%; in assay [1] (control condition) it was 118%. In addition, the O2 uptake (% of control) was 88% in assay [1] (stronger effect = lower value) and 21.5% (active) in assay [2].

Turning to `NC(=O)c1ccccc1NC(=O)c1cccc(F)c1`, the growth (% of control) was found to be 88.1% in assay [1] (setting [3]) and 94.5% in assay [1] (control condition). The O2 uptake (% of control) was 85.1% in assay [1] (stronger effect = lower value) and 81% (inactive) in assay [2].

For `O=C(Nc1cccc(I)c1)c1cccc(Cl)c1`, the figures for the growth (% of control) in assay [1] (setting [3]) and in assay [1] (control condition) were 63.1% and 82.8%, respectively. Further, the O2 uptake (% of control) is 88.3% in assay [1] (stronger effect = lower value) and 13.2% (active) in assay [2].

Take `O=C(Nc1cccc(Br)c1)c1cccc(Cl)c1`: the growth (% of control) in assay [1] (setting [3]) stood at 65.4%; in assay [1] (control condition), 91.3%. The figures for the O2 uptake (% of control) in assay [1] (stronger effect = lower value) and in assay [2] were 95.9% and 12% (active), respectively.

As to `O=C(Nc1ccccc1)c1ccccc1`, the values for the growth (% of control) in assay [1] (setting [3]) and in assay [1] (control condition) were 69.8% and 94.3%, respectively. In addition, the O2 uptake (% of control) is 99.9% in assay [1] (stronger effect = lower value) and 67.2% (active) in assay [2].

For the compound `O=C(Nc1cccc(Br)c1)c1cccc(F)c1`, the results for the growth (% of control) in assay [1] (setting [3]) and in assay [1] (control condition) were 22.3% and 90.4%, respectively. The O2 uptake (% of control) in assay [1] (stronger effect = lower value) is 77.9%; in assay [2], 35.1% (active).

As to `Cc1cccc(C(=O)Nc2ccccc2C(N)=O)c1`, the growth (% of control) in assay [1] (setting [3]) worked out at 74.2%; in assay [1] (control condition), 73.9%. Also, the O2 uptake (% of control) is 92.4% in assay [1] (stronger effect = lower value) and 60.2% (active) in assay [2].

As for `O=C(Nc1ccc(N2CCOCC2)cc1)c1ccccc1I`, the results for the growth (% of control) in assay [1] (setting [3]) and in assay [1] (control condition) were 86.7% and 96.2%, respectively. Also, the O2 uptake (% of control) in assay [1] (stronger effect = lower value) is 86.1%; in assay [2], 59.6% (active).

Regarding `O=C(Nc1cccc([N+](=O)[O-])c1)c1cccc(Cl)c1`, the growth (% of control) in assay [1] (setting [3]) was 84.5%; in assay [1] (control condition) it was 90.6%. In addition, the O2 uptake (% of control) is 93% in assay [1] (stronger effect = lower value) and 22.3% (active) in assay [2].

Turning to `COc1cccc(C(=O)Nc2ccccc2)c1`, the growth (% of control) in assay [1] (setting [3]) stood at 43.8%; in assay [1] (control condition), 60.4%. In addition, the O2 uptake (% of control) in assay [1] (stronger effect = lower value) was 95.1%; in assay [2], 57.1% (active).

Take `COc1cc(NC(=O)c2cccc(C#N)c2)cc(OC)c1OC`: the growth (% of control) in assay [1] (setting [3]) worked out at 89.6%; in assay [1] (control condition), 90.9%. Also, the O2 uptake (% of control) is 104% in assay [1] (stronger effect = lower value) and 91.5% (inactive) in assay [2].

Take `NC(=O)c1ccccc1NC(=O)c1ccccc1`: the growth (% of control) turned out to be 84.2% in assay [1] (setting [3]) and 88.6% in assay [1] (control condition). Also, the O2 uptake (% of control) in assay [1] (stronger effect = lower value) is 93.9%; in assay [2], 91.2%.

On to `O=C(Nc1cccc(NC(=O)c2cccc(I)c2)c1)c1cccc(I)c1`, for which the growth (% of control) in assay [1] (setting [3]) was determined as 107%; in assay [1] (control condition), 116%. Besides, the values for the O2 uptake (% of control) in assay [1] (stronger effect = lower value) and in assay [2] were 106% and 89% (active), respectively.

As for `O=C(Nc1cccc([N+](=O)[O-])c1)c1cccc(F)c1`, the growth (% of control) in assay [1] (setting [3]) stood at 91.1%; in assay [1] (control condition), 120%. The O2 uptake (% of control) in assay [1] (stronger effect = lower value) was 92.7%; in assay [2], 44.8% (active).

Values taken from PubChem BioAssay AID1259412 (Laboratorio de Genomica e Expressao (LGE), UNICAMP, 2018).
